This is an account of results in PubChem BioAssay (NCI).

About 83,000 compounds went through this panel and 20% of them were active in at least one assay; those are over-represented in the sample as a whole.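 Single-concentration screen, 48 h exposure, 96-well plates. Endpoint: percent growth. Below 10 = active.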 Values without a mark were called inactive. Calls of active or inactive are those of the source.

Test systems include SR leukemia; RPMI-8226 leukemia; OVCAR-8 ovarian; OVCAR-5 ovarian; OVCAR-4 ovarian; SK-OV-3 ovarian; IGROV1 ovarian; HS 578T breast; NCI/ADR-RES ovarian; T-47D breast; BT-549 breast; MDA-MB-435 melanoma; SW-620 colon; MCF7 breast; HCT-116 colon; HCC-2998 colon; KM12 colon.
Assay in all cases: NCI-60 one-dose screen, 48 h (100 = growth as untreated, 0 = no growth, -100 = all killed)
What all share (details): 10 µM unless noted

As to `C/C(=N\NC(=O)Nc1ccccc1)c1nnn(-c2ccc([N+](=O)[O-])cc2)c1C`, the growth in the assay with SR leukemia is 100%; in the assay with RPMI-8226 leukemia it was 102%; with OVCAR-8 ovarian, 102%; in the assay with OVCAR-5 ovarian it was 112%; with OVCAR-4 ovarian, 105%; in the assay on SK-OV-3 ovarian, 109%. Further, the growth was 112% in the assay on IGROV1 ovarian; 116% in the assay on HS 578T breast; 102% in the assay on NCI/ADR-RES ovarian; 98.2% in the assay on T-47D breast; 111% in the assay with BT-549 breast; 104% in the assay with MDA-MB-435 melanoma. Also, the growth was 104% with SW-620 colon; 97.9% in the assay on MCF7 breast; 99.5% in the assay on HCT-116 colon; 106% in the assay on HCC-2998 colon; 101% in the assay on KM12 colon.

Take `O=C(Nc1ccc(Cl)c(C(F)(F)F)c1)Nc1ccc2oc(=O)ccc2c1`: the growth with SR leukemia is 45.6%; with RPMI-8226 leukemia, -1.56% (active); in the assay on OVCAR-8 ovarian, 43.4%; in the assay on OVCAR-5 ovarian, 75.6%; in the assay on OVCAR-4 ovarian it was 43.3%; in the assay with SK-OV-3 ovarian, 81%. Besides, the growth in the assay on IGROV1 ovarian is 30.7%; in the assay on HS 578T breast it was 83.1%; with NCI/ADR-RES ovarian, 19.6%; in the assay on T-47D breast it was 8.73% (active); in the assay on BT-549 breast it was 78.7%; with MDA-MB-435 melanoma, 50.3%. The growth is 37.3% in the assay with SW-620 colon; 11.9% in the assay on MCF7 breast; 15.7% in the assay with HCT-116 colon; 29.2% with HCC-2998 colon; 19.6% in the assay on KM12 colon.

On to `COc1ccc(/C(=N\N=C(N)N)c2ccc(Cl)cc2)cc1OC`, for which the growth in the assay on SR leukemia was 42.7%; in the assay on RPMI-8226 leukemia it was 70.4%; in the assay on OVCAR-8 ovarian, 87.2%; in the assay with OVCAR-5 ovarian, 78.2%; with OVCAR-4 ovarian, 88.4%; with SK-OV-3 ovarian, 78.5%. Besides, the growth in the assay with IGROV1 ovarian is 51.5%; in the assay on HS 578T breast, 67.5%; in the assay with NCI/ADR-RES ovarian it was 99.3%; in the assay on T-47D breast, 68%; in the assay on BT-549 breast it was 81.2%; in the assay on MDA-MB-435 melanoma it was 58%. The growth in the assay on SW-620 colon was 73.6%; in the assay on MCF7 breast it was 54.5%; with HCT-116 colon, 34.8%; with HCC-2998 colon, 69.8%; with KM12 colon, 61.5%.

On to `N#CC1=C2NCCCNc3oc(nc3C#N)Cc3ccccc3CC(=N1)O2`, for which the growth was 36.6% in the assay with SR leukemia; 19.9% in the assay with RPMI-8226 leukemia; 97.4% in the assay with OVCAR-8 ovarian; 102% with OVCAR-5 ovarian; 94.5% in the assay with OVCAR-4 ovarian; 102% with SK-OV-3 ovarian. In addition, the growth with IGROV1 ovarian is 93.4%; with HS 578T breast, 92.4%; in the assay on NCI/ADR-RES ovarian it was 97.8%; in the assay with T-47D breast it was 92.6%; in the assay on BT-549 breast, 135%; with MDA-MB-435 melanoma, 95.1%. Also, the growth is 50.7% with SW-620 colon; 33.8% in the assay with MCF7 breast; 23.4% in the assay with HCT-116 colon; 114% with HCC-2998 colon; 93.6% with KM12 colon.

Consider `N#Cc1c(-c2ccc(F)cc2)cc(-c2c[nH]c3ccccc23)nc1-c1c[nH]c2ccccc12`, for which the growth in the assay with SR leukemia was 89.1%; in the assay with RPMI-8226 leukemia, 101%; in the assay with OVCAR-8 ovarian it was 100%; in the assay with OVCAR-5 ovarian, 109%; in the assay with OVCAR-4 ovarian, 101%; in the assay with SK-OV-3 ovarian it was 96.9%. Besides, the growth in the assay with IGROV1 ovarian was 102%; with HS 578T breast, 95.2%; with NCI/ADR-RES ovarian it was 103%; in the assay with T-47D breast, 89.9%; with BT-549 breast it was 109%; in the assay with MDA-MB-435 melanoma it was 107%. Also, the growth in the assay on SW-620 colon was 107%; with MCF7 breast, 89.3%; with HCT-116 colon it was 105%; in the assay with HCC-2998 colon it was 109%; in the assay on KM12 colon it was 101%.

Consider `O=C(/C=C/c1ccc(F)cc1)Nc1cccc2cccnc12`, for which the growth is 103% in the assay on SR leukemia; 94.2% in the assay with RPMI-8226 leukemia; 106% with OVCAR-8 ovarian; 104% in the assay with OVCAR-5 ovarian; 93.3% with OVCAR-4 ovarian; 90.2% with SK-OV-3 ovarian. In addition, the growth in the assay with IGROV1 ovarian is 71.8%; in the assay with HS 578T breast, 112%; in the assay with NCI/ADR-RES ovarian it was 102%; in the assay with T-47D breast it was 32.8%; with BT-549 breast, 115%; in the assay on MDA-MB-435 melanoma, 107%. Further, the growth in the assay with SW-620 colon is 101%; with MCF7 breast it was 6.92% (active); in the assay on HCT-116 colon it was 95.9%; in the assay on HCC-2998 colon it was 88%; with KM12 colon, 95%.

With `C#C[C@]1(O)CC[C@H]2[C@@H]3CC=C4c5sc(N(C)c6ccccc6)nc5CC[C@]4(C)[C@H]3CC[C@@]21C`, the growth in the assay with SR leukemia is 43.7%; in the assay with RPMI-8226 leukemia it was 2.94% (active); with OVCAR-8 ovarian it was 82%; with OVCAR-5 ovarian it was 92.5%; with OVCAR-4 ovarian, 94%; with SK-OV-3 ovarian, 98.7%. The growth with IGROV1 ovarian is 107%; in the assay on HS 578T breast, 89.8%; with NCI/ADR-RES ovarian it was 82.1%; in the assay on T-47D breast, 75.2%; in the assay on BT-549 breast, 74.6%; in the assay on MDA-MB-435 melanoma, 89.9%. For the same molecule, the growth was 92.3% with SW-620 colon; 67.3% with MCF7 breast; 48.4% with HCT-116 colon; 109% in the assay on HCC-2998 colon; 54.6% with KM12 colon.

As to `COc1ccc([C@H]2C(=O)N(c3cc(OC)c(OC)c(OC)c3)[C@@H]2c2ccc(OC)c(O)c2)cc1`, the growth is 11.4% with SR leukemia; 22.2% with RPMI-8226 leukemia; 5.81% (active) in the assay with OVCAR-8 ovarian; 34.6% in the assay with OVCAR-5 ovarian; 63.5% in the assay on OVCAR-4 ovarian; 27.5% in the assay with SK-OV-3 ovarian. Besides, the growth in the assay with IGROV1 ovarian is 28.2%; with HS 578T breast, 2.75% (active); with NCI/ADR-RES ovarian it was 10.4%; in the assay with T-47D breast, 90.5%; in the assay on BT-549 breast it was -28.2% (active); in the assay on MDA-MB-435 melanoma, -6.94% (active). Moreover, the growth with SW-620 colon is 23.3%; in the assay with MCF7 breast, 14%; in the assay on HCT-116 colon, 6.05% (active); in the assay with HCC-2998 colon it was 13.3%; in the assay with KM12 colon, 12.4%.

Turning to `Cc1ccc(/C=N/Nc2nc(Nc3ccccc3)nc(Nc3ccc(S(N)(=O)=O)cc3)n2)cc1`, the growth was 35.5% in the assay on SR leukemia; 44% in the assay on RPMI-8226 leukemia; 69.2% with OVCAR-8 ovarian; 84.5% in the assay on OVCAR-5 ovarian; 69.6% in the assay with OVCAR-4 ovarian; 110% with SK-OV-3 ovarian. In addition, the growth in the assay with IGROV1 ovarian was 53.4%; in the assay on HS 578T breast, 62.9%; in the assay with NCI/ADR-RES ovarian, 101%; in the assay with T-47D breast, 54.5%; in the assay with BT-549 breast, 76.5%; in the assay on MDA-MB-435 melanoma it was 69.4%. For the same molecule, the growth in the assay with SW-620 colon was 92.3%; with MCF7 breast, 26.5%; in the assay on HCT-116 colon, 51.3%; in the assay on HCC-2998 colon, 74.1%; in the assay with KM12 colon, 66%.
